Here are results for five compounds from PubChem BioAssay.

“And” between values parts separate entries of the source, which are not always exact repeats. Equal values may be shown once. The source made the active and inactive calls.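 How the source made its calls, unless noted: active means compound raises GLP1 secretion from the human gut endocrine cells, with no numeric limit stated; inactive means the rest.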

Assay [1] in a line: suppressors of polyQ aggregation in yeast, 75Q-TubU reporter (AID 1593). Conditions: Yeast 75Q polyglutamine aggregation reporter.
A short description of assay [2]: inhibitors of mitochondrial cytochrome c release, biochemical, purified mitochondria (AID 1603).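 Further: mouse liver mitochondria challenged with calcium chloride; signal normalized to the plate average as 100%.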 Conditions: stronger effect = lower value.
Assay [3] can be described thus: inhibitors of polyQ protein aggregation (AID 1604). To be noted: polyglutamine-induced protein aggregation inhibition assay; stronger effect = higher value; tested at 2.5 µM.
Assay [4] can be described thus: stimulators of nuclear beta-catenin in C2C12, primary screen, imaging, WNT3A-conditioned medium, mouse C2C12, NPC library (AID 1117326; in the data active means nuclear beta-catenin stimulation mostly above about 4.2%, no sharp cut-off; inactive means mostly below about 10%). To be noted: stronger effect = higher value.
Assay [5] is described as follows: stimulators of insulin release from INS-1E, primary screen, cell-based, 5 mM glucose, NPC library (AID 1117329;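 active means compound raises insulin release from rat beta cells at 5 mM glucose, no numeric limit stated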). Conditions: rat INS-1E insulin secretion, at 10 µM, stronger effect = higher value.
The nature of assay [6]: growth inhibition of GSK3B-pretreated HCT116 cells – cell-based, CellTiter-Glo, 0.2 to 20 µM (AID 1117336;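 active means compounds lowering colon cancer cell viability after pretreatment blocking the GSK3B kinase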). To be noted: HCT116 viability after GSK3B inhibitor, at 20 µM, stronger effect = higher value. In general terms: Cellular ATP, detected with luciferase, serves as a proxy for viable cell number.
A short description of assay [7]: inhibition of endothelial tube formation, primary screen, imaging, VEGF stimulated, CD31 staining, tube area, NPC library (AID 1117340;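 active means compound that reduces growth-factor-driven endothelial tube area in a mixed cell culture, no cutoff stated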). Conditions: VEGF-stimulated ADSC/ECFC co-culture, at 10 µM, stronger effect = higher value.
Assay [8] in a line: glucagon-like peptide 1 release enhancers, primary assay, NCI-H716 cell line, NPC library (AID 1117341). Conditions: NCI-H716 cells, at 10 µM, stronger effect = higher value.
A short description of assay [9]: HCT116 colon cancer cell growth inhibition, primary screen, CellTiter-Glo luminescence, NPC library (AID 1117342;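 active means compounds that lower survival of HCT116 colon cancer cells in the luminescence readout, no numeric limit stated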). To be noted: at 20 µM (top of the series).
The nature of assay [10]: CellTiter-Glo luminescent readout of SW480 viability loss, NPC library primary (AID 1117343;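 active means compounds that lower viability of the colon cancer cells in the luminescence readout, with no numeric limit stated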). Conditions: CellTiter-Glo luminescence; at 20 µM (top of the series).
A short description of assay [11]: decreased DLD-1 cellular survival, CellTiter-Glo luminescent readout, NPC compound collection, primary HTS (AID 1117346;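 active means compounds that lower survival of DLD-1 colon cancer cells in the luminescence readout, no cutoff given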). Conditions: DLD-1 viability, CellTiter-Glo luminescence; at 20 µM (top of the series).
For assay [12], the target named is 6-phosphogluconate dehydrogenase, decarboxylating (Homo sapiens) (UniProt P52209). The assay is described as follows: 6PGD enzyme inhibitors, primary screen, biochemical, human, recombinant enzyme, NADPH absorbance (AID 1159550;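 active means at least 20% inhibition of 6-phosphogluconate dehydrogenase activity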). To be noted: recombinant 6PGD, NADPH absorbance 341 nm; at 10 µM; stronger effect = higher value.
Chain of 6-phosphogluconate dehydrogenase, decarboxylating (Homo sapiens) (P52209 whole entry, looked up): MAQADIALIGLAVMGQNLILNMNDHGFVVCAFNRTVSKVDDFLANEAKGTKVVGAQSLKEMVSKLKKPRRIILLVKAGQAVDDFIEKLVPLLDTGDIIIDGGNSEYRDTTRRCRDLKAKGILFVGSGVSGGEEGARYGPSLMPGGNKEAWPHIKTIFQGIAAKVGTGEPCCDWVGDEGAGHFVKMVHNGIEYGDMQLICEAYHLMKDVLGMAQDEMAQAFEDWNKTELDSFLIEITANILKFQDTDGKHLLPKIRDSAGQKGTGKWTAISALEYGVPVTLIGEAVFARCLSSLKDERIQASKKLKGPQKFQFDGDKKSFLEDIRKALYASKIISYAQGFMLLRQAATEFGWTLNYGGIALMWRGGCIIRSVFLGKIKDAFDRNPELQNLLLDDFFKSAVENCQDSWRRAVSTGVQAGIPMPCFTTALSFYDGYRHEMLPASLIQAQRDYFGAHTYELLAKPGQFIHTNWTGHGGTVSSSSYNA
Assay [13] in a line: differential killing of epithelial or mesenchymal cells, primary screen, imaging, PC-3E GFP, TEM4-18 mCherry, co-culture (AID 1345086;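 active means compounds killing one labelled cell type while sparing the other, by normalised counts and ratio limits, not self-fluorescent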;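 on all read-outs here: cells exposed to compound for 72 h before imaging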;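 on red/green cell ratio (normalised): normalised mesenchymal count divided by normalised epithelial count so high means epithelial killing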). Conditions: imaging cell counts, at 1 µM; for red/green cell ratio (normalised): actives lie on both sides.
The test system of assay [14] is Aerobactin synthetase IucA (Klebsiella pneumoniae hvKP1). The assay is described as follows: Biochemical IucA enzyme inhibition primary screen of the Spectrum library (AID 1346200; call rule not given here;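 further: 100% = wells without compound and 0% = wells lacking enzyme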). Conditions: malachite green pyrophosphate, A620, at 8 µM, stronger effect = lower value.
The nature of assay [15]: survival rescue of mitochondrial mutant cells in low glucose, primary screen, MELAS cybrids, Rieske KO mouse fibroblasts, CellTiter-Glo (AID 1508586;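 active means mean z-score across replicates of 1.96 or higher in either the MELAS or the Rieske mutant cell line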;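 further: z relative to plate mean and SD of compound and empty wells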).
Assay [16] concerns the target NAD(+) hydrolase SARM1 (Homo sapiens) (UniProt Q6SZW1). The assay is described as follows: SARM1 TIR NADase inhibitors, cell lysate, NAD-Glo luminescence (AID 1508614;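 active means compound whose remaining NAD level is above about 45 nM, limit read from the data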). Conditions: SAM-TIR HEK293T lysate NADase, at 1 µM, stronger effect = higher value.
The target in assay [17] is Mitogen-activated protein kinase 7 (Homo sapiens) (UniProt Q13164). The assay is described as follows: ERK5 transactivation activators in reporter cells, primary screen, cell-based, HTS (AID 1508626;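 active means luciferase signal above three times the same-plate solvent-only control wells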;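 further: luciferase driven by Gal4-ERK5 fusion binding five Gal4 sites before minimal TATA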). To be noted: HeLa Gal4-ERK5 transactivation, 18 h, at 5 µM, stronger effect = higher value.
Chain of Mitogen-activated protein kinase 7 (Homo sapiens) (Q13164 whole entry, looked up, the tested form may be a part): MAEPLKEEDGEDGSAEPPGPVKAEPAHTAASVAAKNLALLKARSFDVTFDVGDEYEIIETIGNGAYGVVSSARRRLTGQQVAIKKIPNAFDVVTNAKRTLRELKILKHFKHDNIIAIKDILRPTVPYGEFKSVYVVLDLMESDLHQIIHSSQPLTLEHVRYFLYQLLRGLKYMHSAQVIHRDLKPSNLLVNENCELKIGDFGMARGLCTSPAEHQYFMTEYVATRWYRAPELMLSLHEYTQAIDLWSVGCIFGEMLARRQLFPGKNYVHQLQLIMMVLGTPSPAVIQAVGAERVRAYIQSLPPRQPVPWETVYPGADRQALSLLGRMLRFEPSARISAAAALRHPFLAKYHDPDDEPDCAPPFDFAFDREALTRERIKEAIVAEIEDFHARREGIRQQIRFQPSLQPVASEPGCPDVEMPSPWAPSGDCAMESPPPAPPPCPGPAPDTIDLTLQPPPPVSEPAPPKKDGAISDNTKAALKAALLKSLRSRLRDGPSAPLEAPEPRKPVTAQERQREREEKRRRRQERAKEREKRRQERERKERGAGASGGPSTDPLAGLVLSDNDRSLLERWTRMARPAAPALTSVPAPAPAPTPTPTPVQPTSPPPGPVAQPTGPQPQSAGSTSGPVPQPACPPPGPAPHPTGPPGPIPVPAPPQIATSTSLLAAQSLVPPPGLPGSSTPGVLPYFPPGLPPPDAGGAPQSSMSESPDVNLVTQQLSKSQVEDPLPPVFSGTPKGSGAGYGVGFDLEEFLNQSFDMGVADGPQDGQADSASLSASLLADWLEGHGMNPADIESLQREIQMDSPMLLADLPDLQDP
A short description of assay [18]: viability rescue of complex I mutant cybrids, primary screen, cell-based, galactose medium, ATP luminescence (AID 1645843;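 active means z-score of at least 1.8 in each of two replicates, scored against plate mean and spread of sample wells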;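 further: positive z means more ATP and so rescue of galactose-driven cybrid death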). Conditions: complex I mutant cybrid cells, 72 h, stronger effect = higher value.
A short description of assay [19]: sensitizers of A549 cells to miR-34 induction, primary screen, imaging, A549 dox-inducible miR-34, nuclei and caspase counts (AID 1347080;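 active means compounds whose cell count with miR-34 switched on is under 0.7 times the count with it off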). Conditions: A549 miR-34 inducible, Hoechst nuclei count, 48 h.
Where [20] appears, read: measured here: epithelial PC-3E GFP cell survival.
Where [21] appears, read: measured here: mesenchymal TEM4-18 mCherry cell survival.
The mark [22] stands for this setting: MELAS cybrid survival, CellTiter-Glo 48 h, stronger effect = higher value.
The mark [23] stands for this setting: Rieske KO mouse fibroblast survival, CellTiter-Glo 72 h.

Chain of NAD(+) hydrolase SARM1 (Homo sapiens) (Q6SZW1 whole entry, looked up, the tested form may be a part): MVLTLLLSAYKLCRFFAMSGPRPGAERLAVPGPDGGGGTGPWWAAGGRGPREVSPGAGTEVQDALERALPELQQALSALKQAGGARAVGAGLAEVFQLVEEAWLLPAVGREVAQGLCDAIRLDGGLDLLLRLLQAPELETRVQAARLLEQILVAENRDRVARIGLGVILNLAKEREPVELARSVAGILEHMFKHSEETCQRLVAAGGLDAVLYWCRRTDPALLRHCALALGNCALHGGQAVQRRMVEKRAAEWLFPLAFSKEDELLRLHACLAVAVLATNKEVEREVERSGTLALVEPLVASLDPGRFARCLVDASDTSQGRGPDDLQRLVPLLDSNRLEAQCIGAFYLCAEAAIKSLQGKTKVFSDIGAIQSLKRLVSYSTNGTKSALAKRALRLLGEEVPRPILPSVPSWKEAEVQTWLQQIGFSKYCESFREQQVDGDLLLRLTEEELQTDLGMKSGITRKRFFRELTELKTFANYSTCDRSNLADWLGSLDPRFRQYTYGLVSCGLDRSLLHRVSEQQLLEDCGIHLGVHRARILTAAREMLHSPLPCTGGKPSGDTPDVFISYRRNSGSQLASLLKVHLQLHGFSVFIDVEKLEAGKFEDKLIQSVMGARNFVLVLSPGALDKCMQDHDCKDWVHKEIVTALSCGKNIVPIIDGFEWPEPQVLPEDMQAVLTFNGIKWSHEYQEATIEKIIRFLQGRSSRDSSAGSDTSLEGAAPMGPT

Broadly, the inhibition is the change of the read-out against control, counted positive when it falls. In turn, `O=c1[nH]c2ccccc2n1C1CCN(CCCC(c2ccc(F)cc2)c2ccc(F)cc2)CC1` gave a score in assay [1] of 1.1. Besides, the cytochrome c release ratio in assay [2] was found to be 1.41. The compound also came in with an inhibition of aggregation in assay [3] of 38.1%. Moreover, the nuclear beta-catenin stimulation is 7.8% (inactive) in assay [4] (at 10 µM) and 0.2% in [4] (stimulation, at 2 µM). The insulin secretion stimulation in assay [5] was 0.4% (inactive). Moreover, the viability decrease in assay [6] was 98.9% (active). Moreover, in [7], the tube area decrease is 108% (active). In [8], the GLP1 secretion stimulation is -4.5% (inactive). The inhibition of viability in assay [9] is 99.6% (active). The viability decrease (inhibition) was 102% (active) in assay [10] and 99.3% (active) in assay [11]. Further, the inhibition in [12] is 13.7% (inactive). Also, the red/green cell ratio (normalised) in assay [13] is 0.96 (inactive). The normalised cell number turned out to be 1.24 in [13] (setting [20]) and 1.19 in [13] (setting [21]). Also, the activity remaining in assay [14] is 128% (inactive). The z-score is 0.83 (inactive) and 0.29 (inactive) in assay [15] (setting [22]); 0.702 and -0.0813 in assay [15] (setting [23]); -1.29 (inactive) and -1.18 (inactive) and -2 (inactive) in assay [18]. Besides, in [16], the remaining NAD was 10 nM (inactive). For the same compound, the luciferase signal in [17] is 68 AU (inactive).
For `CCCC1CCCCN1` (stereo unspecified), the nuclear beta-catenin stimulation was 0.5% (inactive) in assay [4] (at 10 µM) and 0.1% in [4] (stimulation, at 2 µM). For the same compound, the insulin secretion stimulation in assay [5] is -0.9% (inactive). Further, in [6], the viability decrease is -0.7% (inactive). Moreover, in assay [7], the tube area decrease is 2.4% (inactive). In [8], the GLP1 secretion stimulation is 0% (inactive). Also, the inhibition of viability in assay [9] was -0.2% (inactive). For the same compound, the viability decrease (inhibition) was 8% (inactive) in [10] and -1.85% (inactive) in [11]. Further, in [12], the inhibition is 18.6% (inactive).
`NCCc1ccc(O)cc1` yielded a score in [1] of 1.21. The cytochrome c release ratio in assay [2] worked out at 0.71. This compound also had an inhibition of aggregation in assay [3] of 39.2%. Besides, the nuclear beta-catenin stimulation was -0.5% (inactive) in [4] (at 10 µM) and 1.3% in [4] (stimulation, at 2 µM). In addition, in [5], the insulin secretion stimulation was 1.8% (inactive). In addition, the viability decrease in assay [6] was 4.6% (inactive). Also, the tube area decrease in [7] is -10% (inactive). The GLP1 secretion stimulation in assay [8] was -1.8% (inactive). Further, the inhibition of viability in assay [9] was 9.07% (inactive). For the same compound, the viability decrease (inhibition) in assay [10] is 5.3% (inactive); in assay [11] it was -2.9% (inactive). In assay [12], the inhibition is -11.3% (inactive). Further, the red/green cell ratio (normalised) in assay [13] is 0.8 (inactive). Further, the normalised cell number is 1.04 in assay [13] (setting [20]) and 0.83 in assay [13] (setting [21]). Moreover, in assay [14], the activity remaining was 108% (inactive). Moreover, the fold change is 0.965 (inactive) in assay [19] (stronger effect = lower value, cell number ratio, induced over uninduced) and 1.32 in [19] (measured here: relative caspase fold change +Dox/-Dox). Further, the cell count came to 10000 in assay [19] (measured here: total cells with miR-34 induction, stronger effect = lower value) and 10400 in assay [19] (measured here: total cells without miR-34 induction). Besides, the luciferase signal in assay [17] was 52 AU (inactive). Moreover, the z-score in [18] was 0.68 (inactive).
`COC(=O)C1=CCCN(C)C1` yielded a score in [1] of 1.73. Also, the cytochrome c release ratio in assay [2] worked out at 0.68. In addition, the inhibition of aggregation in assay [3] is 81.4%. Further, the nuclear beta-catenin stimulation is 4.2% (inactive) in [4] (at 10 µM) and 2.3% in assay [4] (stimulation, at 2 µM). The insulin secretion stimulation in assay [5] is -0.6% (inactive). For the same compound, the viability decrease in assay [6] is -6.9% (inactive). Also, the tube area decrease in assay [7] is 25.2% (inactive). Also, in assay [8], the GLP1 secretion stimulation is -0.8% (inactive). Moreover, the inhibition of viability in assay [9] was -3.33% (inactive). Further, the viability decrease (inhibition) in [10] was 8.4% (inactive); in [11], -18.9% (inactive). Besides, in assay [12], the inhibition was -2.35% (inactive). For the same compound, in assay [13], the red/green cell ratio (normalised) was 1.16 (inactive). The figures for the normalised cell number in assay [13] (setting [20]) and in assay [13] (setting [21]) were 0.91 and 1.07, respectively. Further, the activity remaining in [14] is 112% (inactive). For the same compound, the z-score in assay [15] (setting [22]) was -0.328 (inactive); in [15] (setting [23]) it was 0.482; in assay [18] it was -0.47 (inactive). In addition, the remaining NAD in assay [16] was 10 nM (inactive). Moreover, the luciferase signal in [17] was 52 AU (inactive).
For `O=C(O)c1cc(Oc2ccc(C(F)(F)F)cc2Cl)ccc1[N+](=O)[O-]`, the nuclear beta-catenin stimulation is 1.4% (inactive) in assay [4] (at 10 µM) and 0.5% in [4] (stimulation, at 2 µM). Also, the insulin secretion stimulation in [5] was 4.1% (inactive). The viability decrease in [6] was -10.9% (inactive). For the same compound, in [7], the tube area decrease was 0.3% (inactive). In addition, the GLP1 secretion stimulation in [8] was 3.1% (inactive). Besides, in [9], the inhibition of viability was 9.4% (inactive). Further, the viability decrease (inhibition) in assay [10] was -9.4% (inactive); in assay [11], -3.5% (inactive).
